Source: PubChem BioAssay
Rab9 promoter act = activates the Rab9 promoter | Potency, µM (series often up to 9.22 µM), for the others: top-dose activation, negative = inhibition, hits mostly activators | 320,000 compounds, 2.8% hits | Huh7 Rab9 promoter-luciferase reporter, luminescence, 24 h | AID 485297; further: % of control where 0% means no effect; nearly all actives have a fitted effect of over 60% in size
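Huh7 cells stably carrying a Rab9 promoter-luciferase reporter, 1500 cells per well in OP-MEM I with 10% FBS, treated with compound 24 hours at 37C. Luciferase activity read by luminescence after 10 minutes with Amplite reagent.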
NPC1 promoter act = NPC1 promoter activation; Huh7 NPC1 promoter luciferase reporter, 24 h; 320,000 compounds, 2.4% hits; Potency, µM (series often up to 9.22 µM), without a hit: at the top dose activation, usual class: activators; AID 485313; further: % of control where 0% means no effect; nearly all actives have a fitted effect of over 60% in size
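Quantitative HTS used a cell-based reporter: Huh7 cells stably bearing the NPC1 promoter upstream of luciferase were treated with compounds for 24 h, and promoter activation was read as luminescence.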
FLuc counter = firefly luciferase modulation, counter-screen for miR-21 project; 360,000 compounds, 6.9% hits; purified FLuc, Km substrates, luminescence inhibition; Potency, µM (series often up to 57.5 µM), without a hit: at the highest dose activity change, negative = inhibition, usual class: inhibitors; AID 588342;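 further: plate controls were vehicle for no effect and reference inhibitor for full effect; nearly all actives have a fitted effect of over 55% in size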
Target sequence (P08659 whole entry, looked up): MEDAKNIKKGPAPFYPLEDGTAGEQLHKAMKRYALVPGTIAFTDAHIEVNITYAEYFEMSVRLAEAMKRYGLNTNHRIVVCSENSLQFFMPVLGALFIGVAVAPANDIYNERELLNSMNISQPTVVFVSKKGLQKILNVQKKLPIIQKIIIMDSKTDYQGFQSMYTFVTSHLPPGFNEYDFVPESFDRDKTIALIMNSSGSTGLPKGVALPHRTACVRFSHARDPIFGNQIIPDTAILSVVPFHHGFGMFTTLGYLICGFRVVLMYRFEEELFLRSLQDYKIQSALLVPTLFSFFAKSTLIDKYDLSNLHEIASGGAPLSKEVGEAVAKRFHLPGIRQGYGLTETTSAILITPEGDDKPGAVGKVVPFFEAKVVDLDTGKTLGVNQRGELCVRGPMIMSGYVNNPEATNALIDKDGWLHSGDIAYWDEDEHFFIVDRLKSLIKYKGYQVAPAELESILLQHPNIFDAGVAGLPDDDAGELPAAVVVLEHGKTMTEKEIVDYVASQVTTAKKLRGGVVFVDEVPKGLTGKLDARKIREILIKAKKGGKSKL
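Purified P. pyralis luciferase (10nM final) with 10uM D-luciferin and 10uM ATP (Km levels) in 50mM Tris acetate pH 7.5, 10mM Mg acetate, 0.01% Tween-20, 0.05% BSA; qHTS 6-point titration, ~60 µM downward; luminescence read.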
p53 reactivation = mutant p53 re-activation in reporter cells. 320,000 compounds, 0.063% hits. Potency, µM (doses to about 92.2 µM), for inactives: top-dose activity change, positive = activation, most hits filed as activators. H1299 p53-A138V BP100-luciferase reporter, luminescence, 24 h; further: % of control where 0% means no effect; nearly all actives have a fitted effect of over 45% in size
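p53-null H1299 cells stably carrying temperature-sensitive p53-A138V and a BP100-luciferase reporter were pinned with compounds (4-point, 1:5 series) and held 24 hrs at 37 deg C. Luminescence was read 10 min after detection reagent.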
ELG1 genotox = inducers of genotoxicity in HEK293T ELG1-luciferase cells | HEK293T ELG1-luciferase reporter, luminescence, 16 h | Potency, µM (top dose mostly 46 µM), for inactives: top-dose activity change, positive = activation, actives largely listed as activators | 330,000 compounds, 1.3% hits | AID 504466; further: % of control where 0% means no effect; nearly all actives have a fitted effect of over 60% in size
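HEK293T cells expressing luciferase-tagged ELG1 were exposed to compound or DMSO vehicle for 16 hr at 37 °C and 5% CO2. Luciferase activity was then measured with ONE-Glo after 30 min at room temperature.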
SMN2 splice enh = SMN2 splice variant enhancement | HEK293 SMN2-luciferase splicing reporter, luminescence, 30-36 h | Potency, µM (highest dose often 46.1 µM), without a hit: at the top dose activity change, positive = activation, most hits filed as activators | 210,000 compounds, 2.8% hits | AID 1458; further: % of control where 0% means no effect; nearly all actives have a fitted effect of over 55% in size
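HEK293 cells carry an SMN2 […]–luciferase reporter in which exon 7 inclusion puts luciferase in frame. Cells were plated 10-12 h before compound addition, then incubated 30-36 h at 37C. ONE-Glo luminescence was read; sodium butyrate at 4.5 mM final served as control.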
Numbers without * were called inactive; ? = inconclusive; . = no result shown; [ ] = another dose, or the depositor's remark. A selection: hits, their analogues and other compounds. The true share with any hit is near 7.4%. The call rests on the fitted dose curve; in most records, active means well fitted curve in the direction sought with a large enough effect; inconclusive means small, poorly fitted or top-dose-only effect, or another doubt; inactive means no such curve, though single readings can be large; an effect the other way counts as inactive or inconclusive. Potency means the concentration at half of the fitted maximal effect.

SMILES	Rab9 promoter act	NPC1 promoter act	FLuc counter	p53 reactivation	ELG1 genotox	SMN2 splice enh
C/C(=N\Nc1nc(-c2ccc(C)cc2)nc2ccccc12)c1ccc([N+](=O)[O-])cc1	0%	0%	-3%	5%	-2%	-20%
CC(=O)c1cc2c(cc1NC(=O)CSc1nc3ccccc3[nH]1)OCO2	-1%	0%	-1%	-6%	-7%	.
CCc1ccc(/C=C2/Sc3ccccc3N(CC(=O)NCC3CCCO3)C2=O)cc1 (stereo not given)	2%	3%	19µM*	13%	-7%	.
COc1ccc(/C=N\Nc2ccccn2)c(OC)c1	?	?	3.4µM*	.	?	.
Cn1c(=O)cc(OCCCC(=O)Nc2ccccn2)c2ccccc21	-7%	-5%	2%	0%	21µM*	21%
Cc1occc1C(=O)Nc1ccc2c(c1)OCO2	2.8µM*	3.5µM*	24µM*	?	21µM*	13µM*
Oc1ccc(-c2csc(Nc3ccccn3)n2)cc1O	-14%	?	9.5µM*	?	3.7µM*	.
CCCc1nnc(SCC(=O)Nc2nc(C)cs2)n1CCOC	7%	0%	-20%	8%	?	.
CCCc1cc(=O)oc2cc(C)cc(OCC(=O)N[C@@H](CSCc3ccccc3)C(=O)O)c12	-5%	-3%	0%	8%	1%	.
COc1ccc(/C=N/Nc2nncc3ccccc23)c(OC)c1	?	?	9.5µM*	29%	?	13µM*
Cc1ccc(OCC(=O)N2CCCc3ccccc32)cc1	13%	10%	?	28%	2%	2%
O=C(CN1C(=O)c2ccccc2S1(=O)=O)c1ccccc1Cl	?	-18%	3µM*	-30%	-17%	.
Cc1ccnc(Nc2nc(-c3ccc(O)c(O)c3)cs2)c1	-4%	?	6µM*	15%	5.8µM*	.
COc1ccc(CNc2ccc(N3CCOCC3)cc2)cc1	?	13%	27µM*	-1%	-3%	.
Cc1ccc(C(=O)CSc2nnc(C)s2)cc1	2.2µM*	2.2µM*	13µM*	?	?	?
O=C(CCCc1ccccc1)Nc1ccc(Br)cc1F	25%	?	?	.	?	.
Cc1ccc(NC(=O)/C=C/c2cccs2)c([N+](=O)[O-])c1	3.2µM*	3.2µM*	1.5µM*	?	?	?
CCN(CC)CCNC(=O)C(=O)NCC(c1ccc2c(c1)OCO2)N1CCOCC1 (stereo not given)	.	.	-2%	.	.	.
O=C(Nc1nc2c(F)cc(F)cc2s1)c1ccc2c(c1)OCCO2	0.32µM*	0.79µM*	0.6µM*	.	.	.
Cc1c(CC(=O)NCCC(=O)O)c(=O)oc2cc3oc4c(c3cc12)CCCC4	-1%	4%	17µM*	-7%	-17%	.
Cc1ccc(/C=N/Nc2nc(C(C)(C)C)cs2)o1	?	?	13µM*	23%	?	13µM*
COc1ccc(-c2cc(C(=O)N3CCCCC3)c3ccccc3n2)cc1	17%	16%	5.4µM*	-3%	1%	.
COc1cc(C2NC(=S)NC3=C2CCc2ccccc23)cc(OC)c1OC (stereo not given)	-4%	-1%	-2%	-4%	3%	5%
CN1c2cc3c(cc2N=C(c2ccc(C(=O)O)cc2)c2ccccc21)C(C)(C)CCC3(C)C	.	.	.	.	.	-70%
O=C(CSc1nnc(NC(=O)c2ccc(F)cc2)s1)NC1CC1	?	2.5µM*	5.4µM*	17%	?	.
SMILES	Rab9 promoter act	NPC1 promoter act	FLuc counter	p53 reactivation	ELG1 genotox	SMN2 splice enh
C=CCn1c(-c2ccc(OC)cc2)csc1=Nc1c(C)n(C)n(-c2ccccc2)c1=O	0%	1%	2%	-2%	-16%	-19%
O=c1[nH]c(C2CCN(S(=O)(=O)/C=C/c3ccccc3)CC2)nc2c1nnn2Cc1ccccc1	0%	-4%	0%	5%	-3%	.
Cc1sc(NC(=O)c2ccc(Br)s2)c(C(N)=O)c1C	?	?	1.7µM*	?	?	10µM*
COc1ccc(NC(=O)COc2ccc(Br)cc2)c(OC)c1	-1%	18%	-17%	.	7%	.
CCN(CC)c1ccc(/C=N/NC(=O)Cc2cccs2)cc1	-3%	12%	27µM*	?	3%	-1%
Cc1cc(O)c(C(=O)/C=C/c2ccccc2)c(=O)o1	0%	2%	19µM*	6%	-3%	.
CCCc1cc(=O)[nH]c(Nc2cc(OC)ccc2OC)n1	-1%	1%	0%	0%	-2%	1.3µM*
O=C(NC(=S)Nc1nc2c(s1)CCCC2)c1ccc(C(=O)c2ccccc2)cc1	-1%	6%	-8%	2%	1%	-23%
C=CCN1C(=O)c2ccc(C(=O)N(C)CC(=O)Nc3ccccc3C(F)(F)F)cc2C1=O	-3%	1%	5%	15%	0%	.
CC(C)c1ccc(NC(=O)C2CC3CCC2C3)cc1 (stereo not given)	3.2µM*	3.5µM*	11µM*	5%	21µM*	.
CCOC(=O)c1cnn(-c2ccccc2)c1N	-1%	3%	?	6%	0%	1%
CN(CC(=O)Nc1ccc(Cl)cc1)C(=O)C1CCCC1	27%	14%	-4%	?	0%	.
CCCCN1Cc2c(nc3cc(-c4ccco4)[nH]n3c2=O)C1=O	12%	3%	17µM*	3%	0%	.
CCOc1cccc(/C=N/NC(=O)c2cccnc2)c1O	-11%	-21%	19µM*	.	?	.
Brc1ccc2[nH]c3c(NCc4ccccn4)ncnc3c2c1	-6%	-4%	?	-4%	-10%	.
Cc1ccc2c(COC(=O)c3c(C)noc3C)cc(=O)oc2c1	5%	-22%	?	-1%	3%	-25%
CC(C)OCCCN1C(=O)c2[nH]nc(-c3ccccc3O)c2C1c1ccccc1F (stereo not given)	.	.	-2%	.	.	-5%
COc1ccc(-c2nc(C#N)c(NCC3CCCO3)o2)cc1 (stereo not given)	21%	22%	13µM*	4%	13%	?
Cc1ccc(/C=C/C(=O)c2c(C)nc3ccccn23)cc1	1.4µM*	?	1.1µM*	?	16%	?
CSc1nc(-c2ccc(Cl)cc2)c(C#N)c(=O)n1C	-7%	-8%	0%	7%	-2%	-24%
CCCCOC(=O)c1ccc(Nc2nc3ccc(C)cc3n3cnnc23)cc1	.	.	?	.	.	-3%
Cc1ccccc1NC(=O)Nc1ccc2c(c1)CCC2	2.5µM*	2.8µM*	2.4µM*	13%	?	.
